Test results taken from PubChem BioAssay (EPA / NIEHS).
Inconclusive results are not listed. Calls of active or inactive are those of the source. The calls were made as follows, unless noted: active = hit-call score of the fitted dose curve at least 0.9, where 1 is the maximum; inactive = score below 0.9.

assay: CCTE_Harrill_HTTr_Apoptosis_MCF7: CCTE's 6-hour Apoptosis Assessment for the High-Throughput Transcriptomics (HTTr) Platform, in MCF-7 cells cultured in DMEM + 10% fetal bovine serum, Harrill Lab (AID 2284011)
Method in brief: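 Apoptosis in MCF-7 cells grown in DMEM with 10% fetal bovine serum was scored after a six hour exposure by high content imaging of caspase-3/7 activation (CellEvent Caspase 3/7 Green), with DMSO serving as negative control and baseline.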

Structure (SMILES) | outcome
Oc1cc(Cl)c(Cl)cc1Cl | inactive
CCOP(=S)(OCC)Oc1ccc(Cl)cc1Cl | inactive
C[C@H]1C(=O)O[C@@H]2CCN3CC=C(COC(=O)[C@](C)(O)[C@]1(C)O)[C@H]23 | inactive
OCC(c1ccc(Cl)cc1)c1ccc(Cl)cc1 | inactive
O=C(Cc1ccccc1)OCCc1ccccc1 | inactive
Brc1c(Br)c(Br)c(Oc2c(Br)c(Br)c(Br)c(Br)c2Br)c(Br)c1Br | inactive
CC(C)(C)c1ccccc1O | inactive
Clc1cccc(Cl)c1Cl | inactive
Oc1c(Cl)cc(Cl)cc1Cl | inactive
OCCN(CCO)CCO | inactive
CCCSP(=S)(OCC)Oc1ccc(Cl)cc1Cl (configuration not stated) | inactive
O=NN1CCCCCC1 | inactive
Nc1nc(N)nc(Cl)n1 | inactive
CCCCCCCCCCCCc1cccc(S(=O)(=O)O)c1 | inactive
CC(C)[C@@H](Nc1ccc(C(F)(F)F)cc1Cl)C(=O)OC(C#N)c1cccc(Oc2ccccc2)c1 (some centres not stated) | inactive
O=C(N[C@H]1CN2CCC1CC2)c1ccc2c(c1)OCCO2 | inactive

assay: CCTE_Harrill_HTTr_CellCount_MCF7: CCTE's Cell Proliferation Assessment for the High-Throughput Transcriptomics (HTTr) Platform, Harrill Lab (AID 2284012; active = hit-call score of the fitted dose curve at least 0.9, where 1 is the maximum;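 also: count of Hoechst-stained nuclei per well by high-content imaging in MCF-7 cells; cells exposed to compound for six hours; intended direction is loss of nuclei count meaning fewer cells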)
Method in brief: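 Chemicals in eight-point dilution series are added to MCF-7 cells for six hours, nuclei are stained with Hoechst and imaged, and per-well nuclei counts are fitted in both directions relative to DMSO controls.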

Structure (SMILES) | outcome
O=C(O)C1(c2ccc3c(c2)OC[C@H](Cc2ccc(-c4ccccc4)cc2)[C@H]3O)CCCC1 | inactive
CCCCOC(=O)COC(=O)c1ccccc1C(=O)OCCCC | inactive
CC1(C)[C@H](C(=O)O[C@H](C#N)c2cccc(Oc3ccccc3)c2)[C@@H]1/C=C(\Cl)C(F)(F)F | inactive
CC(C)(C)c1ccccc1O | inactive
Clc1cccc(Cl)c1Cl | inactive
Oc1c(Cl)cc(Cl)cc1Cl | inactive

assay: CCTE_Shafer_MEA_acute_burst_number: CCTE's Neural Acute Assay for Single-Electrode Bursts, Shafer Lab (AID 2284013)
Method in brief: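 Rat cortical cultures, DIV 13/15; 40 min baseline, then 40 min with compound 0.03-40 uM, 37 C. Spikes: 300-5000 Hz band-pass, threshold 8x rms noise. Readout = % change in single-electrode bursts vs baseline, loss-of-signal fit.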

Structure (SMILES) | outcome | AC50
OCCCCO | inactive | –
N#Cc1cccnc1 | inactive | –
Cc1ccccc1OP(=O)(Oc1ccccc1C)Oc1ccccc1C | inactive | –
CCCCOC(=O)COC(=O)c1ccccc1C(=O)OCCCC | – | 10.5 nM (active)
Cc1cc(C(F)(C(F)(F)F)C(F)(F)F)ccc1NC(=O)c1cccc(I)c1C(=O)NC(C)(C)CS(C)(=O)=O | – | 1390 nM (active)
CN(C)C(=S)S | inactive | –
Oc1ccc(Cc2ccc(O)cc2)cc1 | – | 3 nM (active)
CC1(C)[C@H](C(=O)O[C@H](C#N)c2cccc(Oc3ccccc3)c2)[C@@H]1/C=C(\Cl)C(F)(F)F | inactive | –
CS(=O)(=O)c1ccc(C(=O)C2C(=O)CCCC2=O)c(Cl)c1COCC(F)(F)F | inactive | –
Oc1cc(Cl)c(Cl)cc1Cl | inactive | –
O=C(Cc1ccccc1)OCCc1ccccc1 | inactive | –
CC(C)(C)c1ccccc1O | inactive | –
Clc1cccc(Cl)c1Cl | inactive | –
CCCCCCCCCCCCc1cccc(S(=O)(=O)O)c1 | inactive | –
CC(C)[C@@H](Nc1ccc(C(F)(F)F)cc1Cl)C(=O)OC(C#N)c1cccc(Oc2ccccc2)c1 (some centres not stated) | inactive | –
